This is an account of results in PubChem BioAssay (EPA / NIEHS).

Usually AC50 stands for the midpoint of the concentration-response curve, whichever way the signal moves.

The source made the active and inactive calls. Rule for the calls: active = hit-call score of the fitted dose curve at least 0.9, where 1 is the maximum; inactive = score below 0.9.

Read-out in experiment [1]: Transforming growth factor beta 1 (TGFb1), TGFB1 (gene 7040)
Kind of experiment: BSK_KF3CT_TGFb1: BioMAP Diversity Plus: KF3CT Assay for Transforming growth factor beta 1 (TGFb1) Biomarker Activity (AID 2283072). To be noted: primary human keratinocytes with fibroblasts; actives raise or lower the signal. In a few lines:
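Read-out: ELISA for TGF-b1 in keratinocyte/foreskin fibroblast human skin co-culture, 24 h after dosing; bidirectional curve fit vs DMSO baseline; gain or loss of signal scored.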

Read-out in experiment [2]: C-C motif chemokine 2 (Homo sapiens) (UniProt P13500)
Description: BSK_KF3CT_MCP1: BioMAP Diversity Plus: KF3CT Assay for Monocyte Chemoattractant Protein 1 (MCP1/CCL2) Biomarker Activity (AID 2283073). Particulars: primary human keratinocytes with fibroblasts; actives raise or lower the signal. The method, boiled down: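 Keratinocytes and foreskin fibroblasts were co-cultured, dosed with chemical, and sampled 24 h later. MCP-1 was quantified by ELISA, and the endpoint was analyzed with bidirectional fitting using DMSO as negative control.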

Read-out in experiment [3]: Matrix Metallopeptidase 9 (MMP9), MMP9 (gene 4318)
Kind of experiment: BSK_KF3CT_MMP9: BioMAP Diversity Plus: KF3CT Assay for Matrix Metallopeptidase 9 (MMP9) Biomarker Activity (AID 2283074). To be noted: primary human keratinocytes with fibroblasts; actives raise or lower the signal. The method, boiled down: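 MMP-9 quantified by ELISA after 24 h chemical treatment of primary human skin keratinocyte/fibroblast co-cultures; gain or loss fitted against DMSO, with parallel SRB staining (0.1% SRB, 560 nm) for overt cytotoxicity.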

Read-out in experiment [4]: urokinase plasminogen activator (uPA), PLAU (gene 5328)
Kind of experiment: BSK_KF3CT_uPA: BioMAP Diversity Plus: KF3CT Assay for urokinase plasminogen activator (uPA) Biomarker Activity (AID 2283075). To be noted: primary human keratinocytes with fibroblasts; actives raise or lower the signal. In a few lines: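 ELISA read-out of uPA 24 h after dosing human skin keratinocytes co-cultured with foreskin fibroblasts. Signal change fitted both ways relative to DMSO; sulforhodamine B on parallel cultures marks overt cytotoxicity.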

Read-out in experiment [5]: CD40, CD40 (gene 958)
Description: BSK_LPS_CD40: BioMAP Diversity Plus: LPS Assay for CD40 Biomarker Activity (AID 2283076). To be noted: primary human HUVEC with PBMC; actives raise or lower the signal. In a few lines: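 CD40 signal, measured by ELISA, is fitted in both directions relative to DMSO vehicle. The system is an LPS-driven human vascular primary co-culture of endothelial cells and PBMC, sampled 24 h after compound addition.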

Read-out in experiment [6]: E-selectin (Homo sapiens) (UniProt P16581)
Description: BSK_LPS_Eselectin: BioMAP Diversity Plus: LPS Assay for Eselectin Biomarker Activity (AID 2283077). To be noted: primary human HUVEC with PBMC; actives raise or lower the signal. In a few lines: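 Signal of E-selectin, detected by ELISA, served as the endpoint; cells were umbilical vein endothelium with PBMC, read 24 h after treatment. DMSO defined baseline, and both increases and decreases were fitted.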

Read-out in experiment [7]: Interleukin-8 (IL8), CXCL8 (gene 3576)
Kind of experiment: BSK_LPS_IL8: BioMAP Diversity Plus: LPS Assay for Interleukin-8 (IL8) Biomarker Activity (AID 2283078). Particulars: primary human HUVEC with PBMC; actives raise or lower the signal. In a few lines: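 Endothelial cells and PBMC from human donors are co-cultured, treated with chemicals and LPS, then assayed for IL-8 by ELISA after 24 h. Parallel SRB staining (0.1% SRB after 10% TCA fixation, 560 nm) flags cytotoxicity.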

A short description of experiment [8]: BSK_LPS_SRB: Viability Assessment in the BioMAP Diversity Plus: LPS Assay (AID 2283079).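 Note: total protein by sulforhodamine B absorbance as a cytotoxicity measure; measured one day after compound addition; fitted in both directions against DMSO so loss or gain of signal counts.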 Particulars: primary human HUVEC with PBMC. The method, boiled down: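 Overt cytotoxicity was gauged by sulforhodamine B total-protein staining in a primary human vascular endothelial and mononuclear cell co-culture 24 h post-dosing. Activity was fitted in both directions relative to DMSO.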

Read-out in experiment [9]: Interleukin-1 alpha (IL1a), IL1A (gene 3552)
Kind of experiment: BSK_LPS_IL1a: BioMAP Diversity Plus: LPS Assay for Interleukin-1 alpha (IL1a) Biomarker Activity (AID 2283080). To be noted: primary human HUVEC with PBMC; actives raise or lower the signal. The method, boiled down:
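Measured: IL-1 alpha via ELISA at 24 h in LPS-activated human umbilical vein endothelium–PBMC co-culture. Baseline: DMSO, bidirectional fitting.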

Read-out in experiment [10]: Monocyte Chemoattractant Protein-1 (MCP1), CCL2 (gene 6347)
Description: BSK_LPS_MCP1: BioMAP Diversity Plus: LPS Assay for Monocyte Chemoattractant Protein-1 (MCP1) Biomarker Activity (AID 2283081).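 For AC50: secreted MCP-1 protein quantified by ELISA in culture supernatant.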 Particulars: primary human HUVEC with PBMC; actives raise or lower the signal. The method, boiled down: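 LPS-stimulated HUVEC/PBMC co-culture; chemical, 24 h; MCP-1 by ELISA; bidirectional fit vs DMSO; cytotoxicity via SRB (0.1% stain, 10% TCA fix, 560 nm) in parallel wells.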

Experiment [11] can be described thus: BSK_LPS_PGE2: BioMAP Diversity Plus: LPS Assay for Prostaglandin E2 (PGE2) Biomarker Activity (AID 2283082). Particulars: primary human HUVEC with PBMC; actives raise or lower the signal. In a few lines:
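ELISA read-out of PGE2 from human umbilical vein endothelial cells co-cultured with peripheral blood mononuclear cells under LPS, 24 h post-dose. Gain or loss of signal scored relative to DMSO baseline.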

Read-out in experiment [12]: Macrophage colony-stimulating factor (MCSF), CSF1 (gene 1435)
Description: BSK_LPS_MCSF: BioMAP Diversity Plus: LPS Assay for Macrophage colony-stimulating factor (MCSF) Biomarker Activity (AID 2283083). Particulars: primary human HUVEC with PBMC; actives raise or lower the signal. In a few lines:
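Compound is added to a human vascular primary co-culture of umbilical vein endothelium and blood mononuclear cells. After 24 h, M-CSF is quantified by ELISA. Signal changes are fitted in both directions against DMSO.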

Read-out in experiment [13]: Tissue Factor, F3 (gene 2152)
Kind of experiment: BSK_LPS_TissueFactor: BioMAP Diversity Plus: LPS Assay for Tissue Factor Biomarker Activity (AID 2283084). Particulars: primary human HUVEC with PBMC; actives raise or lower the signal. In a few lines: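 In this co-culture system of umbilical vein endothelium with PBMC, stimulated with LPS, cell-surface CD142 is detected by ELISA at 24 h. Endpoint values derive from bidirectional fitting, DMSO serving as baseline.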

Read-out in experiment [14]: Tumor necrosis factor (Homo sapiens) (UniProt P01375)
Kind of experiment: BSK_LPS_TNFa: BioMAP Diversity Plus: LPS Assay for Tumour Necrosis Factor alpha (TNFa) Biomarker Activity (AID 2283085). To be noted: primary human HUVEC with PBMC; actives raise or lower the signal. The method, boiled down: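 HUVEC/PBMC co-culture, LPS-stimulated; 24 h post-dose; TNFa by ELISA; gain or loss of signal fitted bidirectionally vs DMSO baseline.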

Read-out in experiment [15]: Vascular cell adhesion molecule 1 (VCAM1), VCAM1 (gene 7412)
Description: BSK_LPS_VCAM1: BioMAP Diversity Plus: LPS Assay for Vascular cell adhesion molecule 1 (VCAM1) Biomarker Activity (AID 2283086). To be noted: primary human HUVEC with PBMC; actives raise or lower the signal. In a few lines:
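ELISA read-out of VCAM-1 at 24 h post-dosing in an LPS-driven HUVEC/PBMC primary human co-culture; gain or loss of signal fitted bidirectionally against DMSO baseline. Cytotoxicity tracked in parallel cultures by SRB total-protein staining.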

Read-out in experiment [16]: CD40, CD40 (gene 958)
Description: BSK_SAg_CD40: BioMAP Diversity Plus: SAg Assay for CD40 Biomarker Activity (AID 2283088). To be noted: primary human HUVEC with PBMC; actives raise or lower the signal. In a few lines:
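Fluorescence ELISA read-out of CD40 from umbilical vein endothelium plus peripheral blood mononuclear cells, sampled 24 h after dosing. Values come from bidirectional curve fitting with DMSO as baseline.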

Read-out in another experiment: CD69, CD69 (gene 969)
Kind of experiment: BSK_SAg_CD69: BioMAP Diversity Plus: SAg Assay for CD69 Biomarker Activity (AID 2283089). Particulars: primary human HUVEC with PBMC; actives raise or lower the signal. In a few lines: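 ELISA, fluorescence read-out: CD69 on human umbilical vein endothelial cell + PBMC co-culture, 24 h post-dosing. Gain or loss of signal fitted bidirectionally against DMSO baseline.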

Read-out in experiment [17]: Monocyte Chemoattractant Protein-1 (MCP1), CCL2 (gene 6347)
Description: BSK_SAg_MCP1: BioMAP Diversity Plus: SAg Assay for Monocyte Chemoattractant Protein-1 (MCP1) Biomarker Activity (AID 2283090). To be noted: primary human HUVEC with PBMC; actives raise or lower the signal. In a few lines: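 Values derive from bidirectional fitting of ELISA-measured MCP1 against DMSO controls. Readings were taken 24 h after dosing human vascular endothelial cells co-cultured with peripheral blood mononuclear cells under superantigen stimulation.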

Read-out in experiment [18]: E-selectin (Homo sapiens) (UniProt P16581)
Description: BSK_SAg_Eselectin: BioMAP Diversity Plus: SAg Assay for Eselectin Biomarker Activity (AID 2283091). To be noted: primary human HUVEC with PBMC; actives raise or lower the signal. In a few lines: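 Primary human endothelial cells and peripheral blood mononuclear cells were co-cultured and exposed to chemical for 24 hours. E-selectin levels were then quantified by ELISA, with bidirectional curve fitting normalised to DMSO controls.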

Sequence of E-selectin (Homo sapiens) (P16581 whole entry, looked up): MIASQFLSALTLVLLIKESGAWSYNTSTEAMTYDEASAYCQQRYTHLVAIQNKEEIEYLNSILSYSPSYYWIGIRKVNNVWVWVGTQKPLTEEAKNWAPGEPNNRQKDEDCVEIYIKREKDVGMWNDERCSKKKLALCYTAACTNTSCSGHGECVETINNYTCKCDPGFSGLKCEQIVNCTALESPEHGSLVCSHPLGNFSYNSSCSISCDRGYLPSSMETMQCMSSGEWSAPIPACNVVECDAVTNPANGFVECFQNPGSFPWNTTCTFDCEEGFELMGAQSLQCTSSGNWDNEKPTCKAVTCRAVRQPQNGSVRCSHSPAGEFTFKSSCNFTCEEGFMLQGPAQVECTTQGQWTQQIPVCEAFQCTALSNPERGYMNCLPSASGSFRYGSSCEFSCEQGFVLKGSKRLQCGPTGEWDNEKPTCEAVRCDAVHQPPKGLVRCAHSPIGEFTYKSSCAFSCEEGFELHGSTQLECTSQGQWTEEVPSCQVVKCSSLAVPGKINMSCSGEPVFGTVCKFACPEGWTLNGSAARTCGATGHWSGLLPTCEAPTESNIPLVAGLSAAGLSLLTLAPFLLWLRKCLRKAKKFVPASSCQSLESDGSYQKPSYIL
Sequence of Tumor necrosis factor (Homo sapiens) (P01375 whole entry, looked up): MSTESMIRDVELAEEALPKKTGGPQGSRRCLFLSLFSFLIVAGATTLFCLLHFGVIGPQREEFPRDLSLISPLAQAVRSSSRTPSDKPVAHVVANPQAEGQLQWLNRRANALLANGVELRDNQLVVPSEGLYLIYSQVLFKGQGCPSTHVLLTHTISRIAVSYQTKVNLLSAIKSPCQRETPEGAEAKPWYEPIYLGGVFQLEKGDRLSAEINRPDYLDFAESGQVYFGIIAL

As for `CC(=O)CCC=C(C)CCC=C(C)C`, the outcome is “inactive” in experiment [1]; “inactive” in experiment [2]; “inactive” in experiment [3]; “inactive” in experiment [4]; “inactive” with CD40, CD40 (gene 958) [5]; “inactive” in experiment [6]. The result in [7], in [8], in [9], in [10], in [11] and in experiment [12] was inactive. Besides, the outcome in experiment [13] was “inactive”; in experiment [14] it was “inactive”; in experiment [15] it was “inactive”; with CD40, CD40 (gene 958) [16] it was “inactive”; with CD69, CD69 (gene 969), “inactive”; in experiment [17], “inactive”. Further, the outcome in experiment [18] was inactive.

For the compound `COc1ccccc1NC(=O)CC(C)=O`, the outcome is “inactive” in experiment [1]; “inactive” in experiment [2]; “inactive” in experiment [3]; “inactive” in experiment [4]; “inactive” with CD40, CD40 (gene 958) [5]; “inactive” in experiment [6]. Moreover, the result in experiment [7], in experiment [8], in experiment [9], in [10], in experiment [11] and in [12] was inactive. The outcome is “inactive” in experiment [13]; “inactive” in experiment [14]; “inactive” in experiment [15]; “inactive” with CD40, CD40 (gene 958) [16]; “inactive” in the experiment with CD69, CD69 (gene 969); “inactive” in experiment [17]. The outcome in experiment [18] was inactive.

Regarding `C#C[C@]1(O)CC[C@H]2[C@@H]3CCc4cc(O)ccc4[C@H]3CC[C@@]21C`, the outcome in experiment [1] was “inactive”; in [2], “inactive”; in [3] it was “inactive”; in experiment [4] it was “inactive”; in the experiment with CD40, CD40 (gene 958) [5], “inactive”; in [6], “inactive”. Also, the outcome in experiment [11] is “inactive”; in experiment [12], “inactive”; in [13], “inactive”; in [14], “inactive”; with CD40, CD40 (gene 958) [16], “inactive”; with CD69, CD69 (gene 969), “inactive”. The outcome in experiment [18] was inactive. Besides, the half-maximal activity concentration (AC50) was 31.2 µM (active) in [7]; 9.58 µM (active) in [8]; 20 µM (active) in experiment [9]; 6.83 µM (active) in experiment [10]; 6.47 µM (active) in [15]; 5.56 µM (active) in experiment [17].
